RORg inh = ROR gamma (mouse) transcription inhibition; hit rate 5.4% among 310,000; Potency, µM (series often up to 53.6 µM), without a hit: at the top dose activity change, negative = inhibition, usual class: inhibitors; AID 2551; P51450; Drosophila S2 Gal4-RORgamma UAS-luciferase reporter, 20 h; note: nearly all actives have a fitted effect of over 60% in size
Target sequence (P51450 whole entry, looked up, the tested form may be a part): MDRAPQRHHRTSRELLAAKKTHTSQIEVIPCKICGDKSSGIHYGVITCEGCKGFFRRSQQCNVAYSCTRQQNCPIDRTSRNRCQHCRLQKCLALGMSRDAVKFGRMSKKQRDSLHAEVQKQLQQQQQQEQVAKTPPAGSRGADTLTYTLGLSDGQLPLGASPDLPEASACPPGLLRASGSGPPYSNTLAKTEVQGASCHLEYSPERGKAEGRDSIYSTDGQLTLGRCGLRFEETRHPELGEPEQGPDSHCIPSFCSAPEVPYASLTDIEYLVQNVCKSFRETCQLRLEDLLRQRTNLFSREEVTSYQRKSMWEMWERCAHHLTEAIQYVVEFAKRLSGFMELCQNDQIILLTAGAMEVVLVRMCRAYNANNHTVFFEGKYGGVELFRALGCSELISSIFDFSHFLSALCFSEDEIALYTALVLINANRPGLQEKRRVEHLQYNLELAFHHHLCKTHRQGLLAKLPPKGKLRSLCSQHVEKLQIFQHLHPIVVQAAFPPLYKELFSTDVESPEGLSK
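In this cell-based reporter format, copper sulfate (700 uM final) drives Gal4–ROR gamma fusion expression from a metallothionein promoter in Drosophila Schneider cells; compounds preincubated 1 hr, reporter read after 20 hr at ambient temperature.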
Tau FP inhib = blocks human tau fibril formation measured by polarization; Potency, µM (doses to about 57.7 µM), inactives show top-dose activity, negative = inhibition, most hits filed as inhibitors; hit rate 0.39% among 280,000; K18 P301L tau heparin fibrillization, Alexa594 FP, 6 h; note: nearly all actives have a fitted effect of over 55% in size
Target sequence (P10636 561-689 P618L limits assumed): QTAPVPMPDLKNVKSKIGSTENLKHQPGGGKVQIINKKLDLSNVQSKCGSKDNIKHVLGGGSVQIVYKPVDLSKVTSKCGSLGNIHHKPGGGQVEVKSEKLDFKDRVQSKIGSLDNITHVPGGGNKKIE
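Steps: dispense K18 P301L tau (15 uM plus 0.24 uM Alexa 594 tracer, final) in pH 7 sodium acetate; add compound; add heparin (20 uM final); incubate 6 hr, 37 C; add ThT (30 uM final); after 1 hr ambient, read FP.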
Tau ThT inhib = blocks human tau fibril formation measured by thioflavin T; P10636; recombinant tau K18 P301L, heparin-induced fibrillization, ThT fluorescence; Potency, µM (top dose mostly 57.4 µM), for inactives: top-dose activity, negative = inhibition, usual class: inhibitors; hit rate 2.1% among 270,000; note: nearly all actives have a fitted effect of over 55% in size
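Aggregation was driven by heparin (20 uM final) acting on recombinant tau […] bearing P301L in 100 mM sodium acetate pH 7; fibrils were detected with Thioflavin T.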
Tau fluor cs = counter-screen for tau fibril formation inhibitors; hit rate 0.93% among 280,000; Potency, µM (highest dose often 57.7 µM), for inactives: at the top dose activity change, negative = decrease; tau K18 P301L (four-repeat tau fragment) Alexa594 fluorescence, heparin fibrillization; note: nearly all actives have a fitted effect of over 55% in size
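Human K18 P301L tau (15 uM unlabeled plus 0.24 uM Alexa 594-labeled, final) in 100 mM sodium acetate pH 7 was mixed with compound and 20 uM heparin and incubated 6 hr at 37 C.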
VP16 counter = inhibits Gal4-VP16 luciferase reporter, ROR gamma counter-screen; Drosophila S2 Gal4-VP16 UAS-luciferase, luminescence, 20 h; Potency, µM (series often up to 53.6 µM), inactives show at the top dose activity, negative = inhibition, usual class: inhibitors; hit rate 3.5% among 310,000;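 note: Gal4-VP16 expression switched on by copper sulfate through the metallothionein promoter; nearly all actives have a fitted effect of over 50% in size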
Active calls of the source: *; ? = inconclusive; · = no result shown; [ ] = dose if it differs, or a comment. The list is not random: actives were taken first. Their share in the collection is about 7.3%. Calls come from the whole dose curve; as a rule, active = well fitted curve in the direction sought with a large enough effect; inconclusive = small, poorly fitted or top-dose-only effect, or another doubt; inactive = no such curve, though single readings can be large; an effect the other way counts as inactive or inconclusive. % is set by controls: 0 for no effect and ±100 for the full control effect; potency is the fitted concentration of half-maximal effect.

SMILES | RORg inh | Tau FP inhib | Tau ThT inhib | Tau fluor cs | VP16 counter
C=C(C)C(=O)OCC1CO1 (configuration not stated) | 13.8% | · | · | · | -10.5%
NC(=O)CSP(=O)(c1ccccc1)c1ccccc1 | 6.4%[0.365 µM] | ? | 28.2µM* | -15.3% | ·
Cc1ccc(/C=C2\C(=O)NC(=S)N(c3cccc(F)c3)C2=O)o1 | 11.2µM* | · | · | · | -19.5%
O=C(c1cccc(C(F)(F)F)c1)C1CCCN(Cc2ncc[nH]2)C1 (configuration not stated) | 18.2% | 5.5% | -4.3% | -8.4% | 15.8µM*
O=C1NC(=O)N(Cc2ccccc2)C(=O)/C1=C/c1cnc(-c2ccccc2)nc1 | 0.9% | ? | ? | -20.9% | -1.3%
COC[C@H]1OC(=O)c2coc3c2[C@@]1(C)C1=C(C3=O)[C@@H]2CCC(=O)[C@@]2(C)C[C@H]1OC(C)=O | · | 25.1µM* | 14.1µM* | ? | ·
CN1CCN(c2ccc(/C=C3\C(=O)NC(=S)N(c4cccc(Br)c4)C3=O)o2)CC1 | -2.4% | -13.9% | 15.8µM* | -18.7% | 0.5%
Cn1c(O)c(C(=O)c2ccccc2)c(=O)n(C)c1=O | 4.8% | ? | ? | -15.3% | -4.1%
COc1ccc(-c2c3c(=O)n(C)c(=O)n(C)c3c3n2-c2ccccc2NC3c2ccccc2OC)cc1 (configuration not stated) | · | 9.8% | ? | -9.1% | ·
O=C1NC(=O)C(=Cc2ccc(OCCOc3ccc([N+](=O)[O-])cc3)cc2)C(=O)N1 | 8.8% | -16.3% | ? | -17.3% | 5.8%
O=C(Nc1ccc(Br)cc1C(=O)O)c1ccc2c(c1)C(=O)N(Cc1ccccc1)C2=O | 10µM* | · | · | · | ?
O=c1c2ccccc2[se]n1-c1ccccc1 | 10µM* | ? | ? | ? | 11.2µM*
O=c1oc(Cl)c(Cl)c2ccccc12 | · | ? | 11.2µM* | -18.7% | ·
COC(=O)C1CN(C#N)N(c2ccc(Cl)cc2)C12c1ccccc1-c1ccccc12 (configuration not stated) | 0.562µM* | ? | 10µM* | -27.2% | 0.794µM*
COc1cccc(CSc2nc(-c3ccccc3OC)nc3c2Cc2c(CO)cnc(C)c2O3)c1 | · | -1.3% | ? | -10.0% | ·
O=C1NC(=O)N(Cc2ccccc2)C(=O)/C1=C\C=C\c1ccco1 | ? | ? | 14.1µM* | -21.5% | -4.2%[10 µM]
CCOP(=O)(OCC)c1cccc(P(=O)(c2ccccc2)c2ccccc2)c1O | ? | · | · | · | 3.4%
COc1ccc(N2C(=O)/C(=C/c3ccc(C)o3)C(=O)NC2=S)cc1 | -13.6% | · | · | · | -3.7%
Cn1c(O)c(C2=NNC(c3ccc(Cl)cc3)C2)c(=O)n(C)c1=O (configuration not stated) | 7.08µM* | 1.1% | ? | -14.2% | 5.01µM*
Nc1ccc(N)cc1 | -5.1% | ? | 14.1µM* | ? | -2.8%
COc1ccc2nc(NC(=O)c3nc(S(=O)(=O)Cc4cccc(C)c4)ncc3Cl)sc2c1 | · | -9.8% | 14.1µM* | ? | ·
C=Cn1ccnc1P(=S)(c1nccn1C=C)c1nccn1C=C | -37.7% | -6.6% | -11.9% | -10.6% | 8.7%
CCCCc1ccc(C(=O)O)nc1 | 7.08µM* | -5.5% | ? | -17.0% | 8.91µM*
ClC(Cl)Br | -2.2% | · | · | · | -6.4%
Cc1ccc(F)cc1NC(=O)c1ccc(Cn2nc(N3CCN(c4ccccc4)CC3)ccc2=O)o1 | · | 8.1% | ? | -21.7% | ·
SMILES | RORg inh | Tau FP inhib | Tau ThT inhib | Tau fluor cs | VP16 counter
Cc1c(CCC(=O)N2CCCCC2)c(=O)oc2cc3occ(C(C)(C)C)c3cc12 | · | 13.8% | ? | -7.9% | ·
CCOP(=S)(OCC)Oc1cc(C)nc(N(CC)CC)n1 | 0.3% | · | · | · | -0.2%
C(=C\c1ccccc1)/CN1CCN(CCOC(c2ccccc2)c2ccccc2)CC1 | · | -5.1% | -14.8% | -13.7% | ·
Cc1ccc(-n2ncc(C(=O)N3CCN(c4ccc(Cl)cc4)CC3)c2C2CCN(C(=O)OC(C)(C)C)CC2)c(C)c1 | · | 0.5% | ? | -11.5% | ·
C[C@H](N)Cc1c[nH]c2ccc(OCc3cccs3)cc12 | 0.1% | 15.2% | -17.5% | -27.2% | 3.2%
ClC(Cl)c1ccccc1 | 14.8% | · | · | · | 7.5%
Cc1cc(C)nc(N/N=C/C2=C(O)CC(c3ccccc3)CC2=O)n1 (configuration not stated) | ? | -1.6% | · | 10.5% | -19.2%
COc1ccc(CN2C(=O)NC(=O)/C(=C/c3ccc([N+](=O)[O-])o3)C2=O)cc1 | 2.4% | ? | 8.91µM* | ? | 4.8%
CCN1C(=O)/C(=C/c2ccc3c(c2)CCN3CCCCl)C(=O)NC1=S | 11.2% | ? | 17.8µM* | -11.1% | 3.9%
O=[N+]([O-])c1ccccc1-c1ccccc1 | 10.0% | · | · | · | -21.2%
Nn1cnnc1 | -5.9% | · | · | · | 4.7%
N#CC1=C(N)Oc2n[nH]c(-c3cccs3)c2C1c1ccco1 (configuration not stated) | -1.7% | ? | 15.8µM* | ? | 15.7%
C=C(C)[C@H]1Cc2c(ccc3c2O[C@@H]2COc4cc(OC)c(OC)cc4[C@@H]2C3=O)O1 | ? | 5.4% | ? | -22.1% | ?
CC1=C2C(=CO[C@H](C)[C@H]2C)C(=O)C(C(=O)O)=C1O | 8.2% | -4.7% | ? | -26.6% | -0.7%
O=C1c2cccc3cccc(c23)C(=O)N1CCN1CCN(C(=S)Nc2ccccc2)CC1 | 14.1µM* | 8.6% | -12.6% | -23.0% | ?

Compound activity (PubChem BioAssay)
